Source: PubChem BioAssay (NCATS)
Values without a mark were called inactive. Inconclusive results are not listed. Active and inactive are the calls of the source. Unless noted, calls come from the whole dose curve; as a rule, active = well fitted curve in either direction with a large enough effect (not every such curve was filed as active); inconclusive = small, poorly fitted or top-dose-only effect, or another doubt; inactive = flat fitted curve, though single readings scatter.

Tests used:
[1] = target: Lysosomal acid glucosylceramidase (Homo sapiens) (UniProt P04062); assay: Glucocerebrosidase-p2 (AID 348; in the data active = potency below about 10 µM; note: potency is the fitted concentration of half-maximal effect); settings: purified GBA, blue fluorogenic substrate, 40 min
How it was run: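 Normal human glucocerebrosidase (0.2 nM) with blue fluorogenic substrate (80 uM final) in citrate/phosphate pH 5.9 with 10mM sodium taurocholate, 0.01% tween-20; 40 min RT, NaOH/glycine stop; fluorescence Ex 365/Em 440; AC50 from a titration from 0.6 nM upwards.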

[2] = AP1 Signaling Pathway (AID 357); settings: ME-180 AP-1-bla reporter, EGF-induced, beta-lactamase ratio, 5 h; at 7.69 µM (top of the series) unless noted; note: % is set by controls: 0 for no effect and ±100 for the full control effect
How it was run: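 Modulation of EGF-driven AP-1 transcription was assessed with a beta-lactamase reporter in ME-180 cells. Compound and EC50 EGF were co-incubated 5 hours at 37 °C before 2.5-hour CCF4 loading at room temperature and dual-emission reading.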

[3] = target: Cytochrome P450 1A2 (Homo sapiens) (UniProt P05177); assay: p450-cyp1a2 (AID 410; calls by dose curve; note: potency is the fitted concentration of half-maximal effect;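 for activity change, negative = inhibition: -100% = full effect of reference inhibitor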); settings: recombinant CYP1A2, luciferin-ME demethylation, luminescence; series mostly up to 11.4 µM
How it was run: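 Luminescent demethylation readout: Luciferin-ME (100uM, equal to Km) turned over by 20nM CYP1A2 for 60 min at room temperature after NADPH regeneration addition, following 10 min compound preincubation. Normalization used 57 uM furafylline as full inhibition.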

[4] = NFAT Signaling Pathway (AID 444); settings: Jurkat NFAT-bla M1, carbachol, beta-lactamase ratio, 5 h; at 7.69 µM (top of the series) unless noted;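 note: carbachol stimulus at about its EC50 of 1 µM final; % is set by controls: 0 for no effect and ±100 for the full control effect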
How it was run: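 Jurkat cells with NFAT-driven β-lactamase reporter and co-expressed M1 receptor, stimulated with carbachol (final 1 uM, ~EC50), compound titration, 5 h at 37 °C. CCF4 loaded 1 h at RT; 460/530 nm ratio gave %activity and AC50.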

[5] = Stat Signaling Pathway (AID 446); settings: ME-180 SIE beta-lactamase reporter, IL-6 stimulated, 5 h; at 7.69 µM (top of the series) unless noted;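 note: ME-180 cervical cancer cells given 40 pM IL-6 alongside compound; SIE-controlled beta-lactamase reporter measured as 460/530 nm FRET emission ratio; % is set by controls: 0 for no effect and ±100 for the full control effect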
How it was run: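 Compound effects on IL-6-induced STAT reporter activity were measured in ME-180 cells. After overnight culture, cells were co-treated with 40 pM IL-6 for 5 hrs before beta-lactamase substrate loading at room temperature.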

[6] = target: Glucocorticoid receptor (Homo sapiens) (UniProt P04150); assay: GR-GFP Redistribution (AID 450;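 active = compounds whose dose series gives a full or clear partial fitted curve of increased nuclear translocation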; note: potency is the fitted concentration of half-maximal effect); settings: U2OS GR-GFP nuclear translocation, laser cytometry, 2 h
[7] = target: Glucocorticoid receptor (Homo sapiens) (UniProt P04150); assay: GR-EFC Redistribution (AID 451; calls by dose curve; note: potency is the fitted concentration of half-maximal effect); settings: CHO-K1 GR-EFC translocation, beta-gal luminescence, 2 h
How it was run: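 CHO-K1 cells expressing nuclear EA and GR-ED fragments of b-gal; compounds titrated up to 46 uM final, 2 h at 37 C. GR nuclear translocation read as complemented b-gal luminescence after 1 h RT detection.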

[8] = target: Mitogen-activated protein kinase 10 (Mus musculus) (UniProt Q61831); assay: JNK3 AlphaScreen Assay (AID 530); settings: JNK3 lysate, c-Jun phosphorylation; series mostly up to 11.4 µM;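 note: kinase came from lysate of stimulated human HepG2 cells; signal reports phosphorylation of biotinylated GST-cJun 1-79 at Ser73 with 10 µM ATP; % is set by controls: 0 for no effect and ±100 for the full control effect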
How it was run: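 Activity was read by AlphaScreen after JNK3-containing HepG2 lysate (cytokine pre-activated) phosphorylated biotinylated GST-cJun with 10 uM ATP at room temperature. Phospho-Ser73 cJun antibody with Protein-A acceptor beads provided detection.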

[9] = target: 3',5'-cyclic-AMP phosphodiesterase 4B (Homo sapiens) (UniProt Q07343); assay: qHTS Assay for Inhibitors of PDE-IV (AID 607; active = well fitted activation curve with a large enough effect in the main read-out, with a control signal flat, not every such curve was filed as active; note: % of control where 0% means no effect); settings: HEK293 ACTOne CNG channel cells, membrane potential fluorescence; series mostly up to 22.9 µM
How it was run: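 ACTOne HEK293 cells carry a modified cAMP-gated CNG channel and express endogenous PDE4; plated 1000 cells/well, compounds up to 22.9 uM final. Membrane-potential dye fluorescence (ex 535/em 590) was read; parental cells received 10 uM forskolin + 100 uM RO 20-1724.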

[10] = target: Cytochrome P450 3A4 (Homo sapiens) (UniProt P08684); assay: qHTS Assay for Activators of Cytochrome P450 3A4 (AID 885; active = well fitted curve in the direction sought with a large enough effect; an effect the other way counts as inactive or inconclusive; note: nearly all actives have a fitted effect of over 65% in size); settings: recombinant CYP3A4, Luciferin-PPXE luminescence, 60 min; series mostly up to 11.4 µM
How it was run: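 CYP3A4 activity: Luciferin-PPXE O-dealkylation, 25uM substrate, 200mM KPO4, RT throughout. Read-out is luciferase luminescence; higher values reflect activation.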

[11] = Confirmation and Secondary Assay for Modulators of Hemoglobin Beta Chain Splicing at IVS2 654 locus (AID 910; active = well fitted curve in the direction sought with a large enough effect; an effect the other way counts as inactive or inconclusive;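 note: HeLa cells stably carrying EGFP split by mutant beta-globin IVS2-654 intron; % of control where 0% means no effect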); settings: HeLa EGFP-654 splicing reporter, GFP fluorescence, 48 h; series mostly up to 38.3 µM
How it was run: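 HeLa cells stably expressing EGFP interrupted by β-globin IVS2-654 intron, seeded overnight in Opti-MEM/2% FCS, then treated 2 days at 37 °C. Restored splicing read as total peak GFP intensity per well by laser scanning cytometry (488 nm excitation, 500–520 nm emission); 500 nM antisense PNA as control.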

[12] = qHTS Assay for Identification of Small Molecule Agonists for Hypoxia Response Element Signaling Pathway (AID 914; active = well fitted activation curve with a large enough effect in the signal ratio, with a control signal flat, not every such curve was filed as active; the % refers to the signal ratio; note: % of control where 0% means no effect); settings: ME-180 (cervical carcinoma) HRE-bla reporter, beta-lactamase ratio, CoCl2, 17 h; activation: active compounds read high
How it was run: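 HRE-bla ME-180 assay for agonist-like enhancement of an EC50 CoCl2 stimulus: 17 h at 37 degrees Celsius, CCF4 for 2.5 h, ratiometric 460/530 nm signal converted to %Activity and fitted to AC50.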

[13] = target: Cytochrome P450 2D6 (Homo sapiens) (UniProt P10635); assay: qHTS Assay for Inhibitors and Substrates of Cytochrome P450 2D6 (AID 891; active = well fitted curve in the direction sought with a large enough effect; an effect the other way counts as inactive or inconclusive; note: nearly all actives have a fitted effect of over 60% in size; note: potency is the fitted concentration of half-maximal effect); settings: recombinant CYP2D6, luciferin-ME EGE luminescence; series mostly up to 11.4 µM
How it was run: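 Luminescent read-out of luciferin formed by 5 nM human CYP2D6 demethylating 30 uM Luciferin-ME EGE (Km level) over 60 min at room temperature after NADPH regeneration addition. Data normalized to full inhibition by 1.43 uM quinidine.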

[14] = target: Cytochrome P450 2C19 (Homo sapiens) (UniProt P33261); assay: qHTS Assay for Inhibitors and Substrates of Cytochrome P450 2C19 (AID 899; active = well fitted curve in the direction sought with a large enough effect; an effect the other way counts as inactive or inconclusive; note: nearly all actives have a fitted effect of over 60% in size; note: potency is the fitted concentration of half-maximal effect); settings: recombinant CYP2C19, luciferin-H EGE luminescence; series mostly up to 11.4 µM
How it was run: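 Signal comes from luciferase acting on luciferin released by CYP2C19-mediated hydroxylation of Luciferin-H EGE, 10uM (KM). Assay mix: 5nM enzyme, 50mM KPO4; 60 min at 37C with NADPH regeneration. Data normalized against 57uM ketoconazole.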

Chain of 3',5'-cyclic-AMP phosphodiesterase 4B (Homo sapiens) (Q07343 whole entry, looked up): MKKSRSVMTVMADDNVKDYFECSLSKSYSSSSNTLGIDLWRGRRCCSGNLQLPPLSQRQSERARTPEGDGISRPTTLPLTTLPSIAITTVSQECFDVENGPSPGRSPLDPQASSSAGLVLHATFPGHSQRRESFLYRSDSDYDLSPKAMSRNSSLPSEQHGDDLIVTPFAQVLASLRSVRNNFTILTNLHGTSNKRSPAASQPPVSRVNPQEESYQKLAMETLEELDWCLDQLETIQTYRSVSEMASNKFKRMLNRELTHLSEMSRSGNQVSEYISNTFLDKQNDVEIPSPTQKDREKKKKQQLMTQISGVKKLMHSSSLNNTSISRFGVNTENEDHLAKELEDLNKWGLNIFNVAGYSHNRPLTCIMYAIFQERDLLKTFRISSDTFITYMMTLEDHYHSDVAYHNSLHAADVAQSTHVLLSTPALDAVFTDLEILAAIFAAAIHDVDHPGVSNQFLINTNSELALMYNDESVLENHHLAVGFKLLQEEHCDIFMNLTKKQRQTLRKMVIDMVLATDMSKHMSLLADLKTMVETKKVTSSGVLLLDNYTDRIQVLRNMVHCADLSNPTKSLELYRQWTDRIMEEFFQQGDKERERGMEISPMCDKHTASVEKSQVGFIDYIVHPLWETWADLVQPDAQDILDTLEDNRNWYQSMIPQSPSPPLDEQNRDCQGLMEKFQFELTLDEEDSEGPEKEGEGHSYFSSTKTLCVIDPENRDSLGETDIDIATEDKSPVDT
Chain of Lysosomal acid glucosylceramidase (Homo sapiens) (P04062 whole entry, looked up): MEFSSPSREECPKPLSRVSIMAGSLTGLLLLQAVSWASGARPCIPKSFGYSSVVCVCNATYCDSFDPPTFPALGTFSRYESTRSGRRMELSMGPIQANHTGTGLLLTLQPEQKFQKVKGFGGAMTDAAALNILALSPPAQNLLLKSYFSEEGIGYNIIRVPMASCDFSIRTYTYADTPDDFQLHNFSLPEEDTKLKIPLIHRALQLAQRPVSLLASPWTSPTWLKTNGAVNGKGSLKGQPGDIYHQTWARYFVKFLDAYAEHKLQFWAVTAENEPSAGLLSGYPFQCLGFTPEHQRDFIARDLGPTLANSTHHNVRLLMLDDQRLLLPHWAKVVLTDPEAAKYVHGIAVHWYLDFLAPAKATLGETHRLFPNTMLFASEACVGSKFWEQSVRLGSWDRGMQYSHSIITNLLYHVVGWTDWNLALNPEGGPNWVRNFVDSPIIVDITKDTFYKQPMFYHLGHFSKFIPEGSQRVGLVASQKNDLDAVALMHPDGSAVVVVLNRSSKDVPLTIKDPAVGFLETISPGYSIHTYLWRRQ
Chain of Cytochrome P450 1A2 (Homo sapiens) (P05177 whole entry, looked up): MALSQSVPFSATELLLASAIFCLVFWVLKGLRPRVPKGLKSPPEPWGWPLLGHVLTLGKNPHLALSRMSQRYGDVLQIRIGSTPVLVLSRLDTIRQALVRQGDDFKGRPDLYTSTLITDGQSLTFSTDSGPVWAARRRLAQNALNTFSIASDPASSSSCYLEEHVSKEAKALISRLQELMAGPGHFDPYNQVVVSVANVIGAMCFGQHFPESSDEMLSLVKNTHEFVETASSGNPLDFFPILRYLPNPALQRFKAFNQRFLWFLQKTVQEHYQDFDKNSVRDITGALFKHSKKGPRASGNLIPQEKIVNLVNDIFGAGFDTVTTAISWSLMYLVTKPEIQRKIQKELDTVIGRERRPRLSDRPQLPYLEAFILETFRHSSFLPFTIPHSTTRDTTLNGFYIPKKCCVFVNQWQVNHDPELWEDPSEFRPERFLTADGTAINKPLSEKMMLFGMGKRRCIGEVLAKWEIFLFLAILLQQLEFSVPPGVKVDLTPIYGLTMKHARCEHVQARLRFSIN
Chain of Glucocorticoid receptor (Homo sapiens) (P04150 whole entry, looked up, the tested form may be a part): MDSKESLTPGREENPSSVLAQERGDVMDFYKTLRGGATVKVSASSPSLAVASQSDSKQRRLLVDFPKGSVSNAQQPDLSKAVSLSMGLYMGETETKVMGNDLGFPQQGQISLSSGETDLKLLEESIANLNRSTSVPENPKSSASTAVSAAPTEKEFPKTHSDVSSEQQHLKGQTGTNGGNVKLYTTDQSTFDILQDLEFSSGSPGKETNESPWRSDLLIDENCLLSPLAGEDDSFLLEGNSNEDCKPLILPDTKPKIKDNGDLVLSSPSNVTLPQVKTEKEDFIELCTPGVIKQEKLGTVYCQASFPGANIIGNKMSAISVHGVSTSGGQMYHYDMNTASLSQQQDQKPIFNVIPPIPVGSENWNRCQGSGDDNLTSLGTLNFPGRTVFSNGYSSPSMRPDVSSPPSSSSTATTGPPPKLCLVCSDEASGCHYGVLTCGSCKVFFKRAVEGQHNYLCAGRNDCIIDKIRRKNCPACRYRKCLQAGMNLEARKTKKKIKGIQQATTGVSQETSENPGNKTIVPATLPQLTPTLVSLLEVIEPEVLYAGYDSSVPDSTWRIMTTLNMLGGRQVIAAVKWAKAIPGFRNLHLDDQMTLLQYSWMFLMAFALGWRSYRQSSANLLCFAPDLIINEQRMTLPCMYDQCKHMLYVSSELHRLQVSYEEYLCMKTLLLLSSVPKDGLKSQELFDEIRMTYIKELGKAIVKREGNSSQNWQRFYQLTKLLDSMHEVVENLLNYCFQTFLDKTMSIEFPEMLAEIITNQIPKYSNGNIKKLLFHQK
Chain of Cytochrome P450 3A4 (Homo sapiens) (P08684 whole entry, looked up): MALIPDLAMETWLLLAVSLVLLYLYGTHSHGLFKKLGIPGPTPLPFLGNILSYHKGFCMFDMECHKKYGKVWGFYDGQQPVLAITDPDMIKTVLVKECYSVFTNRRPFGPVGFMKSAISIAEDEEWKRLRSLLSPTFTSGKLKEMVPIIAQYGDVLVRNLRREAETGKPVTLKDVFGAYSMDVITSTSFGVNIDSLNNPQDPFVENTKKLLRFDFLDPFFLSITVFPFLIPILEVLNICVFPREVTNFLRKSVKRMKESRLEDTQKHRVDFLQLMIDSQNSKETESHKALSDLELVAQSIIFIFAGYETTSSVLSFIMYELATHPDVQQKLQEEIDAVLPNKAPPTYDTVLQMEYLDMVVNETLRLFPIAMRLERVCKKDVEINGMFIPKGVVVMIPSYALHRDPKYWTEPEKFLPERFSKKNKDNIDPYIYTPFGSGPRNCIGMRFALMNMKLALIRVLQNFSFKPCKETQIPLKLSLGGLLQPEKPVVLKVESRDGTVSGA
Chain of Cytochrome P450 2D6 (Homo sapiens) (P10635 whole entry, looked up): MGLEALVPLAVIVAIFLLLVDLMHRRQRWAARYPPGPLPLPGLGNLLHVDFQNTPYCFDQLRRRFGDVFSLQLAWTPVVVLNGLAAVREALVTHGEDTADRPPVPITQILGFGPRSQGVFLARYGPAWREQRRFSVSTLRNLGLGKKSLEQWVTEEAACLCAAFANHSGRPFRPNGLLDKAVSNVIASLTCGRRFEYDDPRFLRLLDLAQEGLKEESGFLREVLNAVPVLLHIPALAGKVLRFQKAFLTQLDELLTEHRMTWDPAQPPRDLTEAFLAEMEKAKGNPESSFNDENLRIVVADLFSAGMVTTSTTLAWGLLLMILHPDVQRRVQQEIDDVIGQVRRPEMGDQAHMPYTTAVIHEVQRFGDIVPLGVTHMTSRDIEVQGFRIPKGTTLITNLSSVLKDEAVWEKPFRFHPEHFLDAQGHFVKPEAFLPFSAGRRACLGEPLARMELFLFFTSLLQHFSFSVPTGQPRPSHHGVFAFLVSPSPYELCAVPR
Chain of Cytochrome P450 2C19 (Homo sapiens) (P33261 whole entry, looked up): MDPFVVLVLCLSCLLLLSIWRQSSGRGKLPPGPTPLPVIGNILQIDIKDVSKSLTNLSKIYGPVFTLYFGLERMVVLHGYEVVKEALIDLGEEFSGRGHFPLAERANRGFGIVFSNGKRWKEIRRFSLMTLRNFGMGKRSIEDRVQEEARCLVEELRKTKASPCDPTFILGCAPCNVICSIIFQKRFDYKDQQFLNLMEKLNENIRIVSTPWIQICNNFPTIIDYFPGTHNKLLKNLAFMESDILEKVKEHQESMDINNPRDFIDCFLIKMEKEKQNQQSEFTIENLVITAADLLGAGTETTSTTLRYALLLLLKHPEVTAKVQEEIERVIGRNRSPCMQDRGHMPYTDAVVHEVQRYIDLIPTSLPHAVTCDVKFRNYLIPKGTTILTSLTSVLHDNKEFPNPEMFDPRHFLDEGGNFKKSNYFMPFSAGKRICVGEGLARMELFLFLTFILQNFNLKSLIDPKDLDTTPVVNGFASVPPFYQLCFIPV

Compound	Potency [1]	activity change, negative = inhibition [2] [%]	Potency [3]	activity change, negative = inhibition [4] [%]	activity, negative = inhibition [5] [%]	Potency [6] [µM]	Potency [7] [µM]	Potency [8]	Potency [9]	Potency [10]	outcome [11]	activation [12] [%]	activity change, negative = inhibition [3]	Potency [13]	Potency [14]
CN(C)C(=O)c1ccc(-c2nc(Nc3ccncc3)c3ccccc3n2)cc1	3.84 µM (active)	-14.2	7.94 µM (active)	-7.95	-6.09	> 46	> 46	inactive	inactive	inactive	inactive	-8.23	–	–	–
O=C1NC(=O)[C@@](Cc2ccccc2)(c2cccnc2)N1	> 11.4 µM	-12.7	–	9.84	-7.87	> 46	> 9.22	inactive	inactive	inactive	–	5.55	-17.1% [at 2.29 µM]	–	–
CC(C)NC1(C(N)=O)CCN(Cc2ccccc2)CC1	> 11.4 µM	0.245	–	-10.3	-5.76	> 46	> 9.22	inactive	inactive	–	–	–	7.6% [at 2.29 µM]	0.631 µM (active)	–
O=C(O)c1ccc(Oc2nc3ccccc3s2)cc1	> 11.4 µM	-5.86	3.16 µM (active)	11.2	5.77	> 46	> 9.22	inactive	inactive	inactive	–	–	–	–	3.98 µM (active)
Cc1cnc(CNc2nc(-c3cccnc3)nc3ccccc23)cn1	> 11.4 µM	-11.8	2.51 µM (active)	0.457	-9.76	> 46	> 46	inactive	inactive	inactive	inactive	–	–	–	–
COc1cc2c(cc1OC)C(CCN)=NCC2	> 11.4 µM	7.92	5.01 µM (active)	-11.2	8.17	> 46	> 9.22	inactive	inactive	inactive	–	–	–	–	inactive
CN(C)CCN(c1ccccn1)c1ccccn1	> 11.4 µM	11.2	inactive	7.47	11.4	> 46	> 9.22	inactive	inactive	–	–	–	–	–	inactive
CC(C)CNC(=O)O	> 11.4 µM	8.49	inactive	0.858	3.89	> 46	> 9.22	inactive	inactive	–	–	–	–	inactive	inactive
Cc1cc(C(C)(C)C)cc(CNC2CCCCC2)c1O	> 11.4 µM	8.19	3.16 µM (active)	22.7	10.5	> 46	> 9.22	inactive	inactive	–	–	–	–	0.501 µM (active)	0.02 µM (active)
O=C(O)CSSCC(=O)O	> 11.4 µM	5.08	inactive	15.8	17.7	> 46	> 9.22	inactive	inactive	–	–	–	–	inactive	inactive
CC(C)(C)c1ccc(O)c(CN(Cc2c(O)ccc3ccccc23)C2CCCCC2)c1	> 11.4 µM	-7.92	3.98 µM (active)	-10.8	-13.7	> 46	> 9.22	inactive	inactive	–	–	2.73	–	0.794 µM (active)	2 µM (active)
CC[C@H](C(=O)c1cccs1)C(O)(C(F)(F)F)C(F)(F)F	> 11.4 µM	-7.57	–	20.8	-6.19	> 46	> 9.22	inactive	inactive	–	–	–	-17.5% [at 2.29 µM]	3.16 µM (active)	–
NC(=O)c1csc(-c2ccc(CO)o2)n1	> 11.4 µM	-2.81	inactive	10.7	13.2	> 46	> 9.22	inactive	inactive	–	–	–	–	–	inactive
O[C@@H](COc1ccc(Cl)cc1Cl)CN1CCCC1	> 11.4 µM	7.86	5.01 µM (active)	2.25	4.26	> 46	> 9.22	inactive	inactive	–	–	–	–	0.316 µM (active)	–
C[N+](C)(N)CCC[N+](C)(C)N	> 11.4 µM	6.06	inactive	24.5	8.44	> 46	> 9.22	inactive	inactive	–	–	–	–	inactive	inactive
CCOC(=S)SCC(=O)O	> 11.4 µM	3.32	inactive	9.65	16.6	> 46	> 9.22	inactive	inactive	–	–	–	–	inactive	–
Cn1c(=O)c2[nH]c(CCCCc3nc4ccccc4[nH]3)nc2n(C)c1=O	> 11.4 µM	-12.7	inactive	25	5.57	> 46	> 9.22	inactive	inactive	–	–	–	–	inactive	inactive
CN1CCc2[nH]nc(-c3n[nH]c4c3CN(C)CC4)c2C1	> 11.4 µM	3.96	inactive	4.1	2.92	> 46	> 9.22	inactive	inactive	–	–	–	–	–	inactive
S=C(Nc1ccc2cn[nH]c2c1)Nc1ccc2cn[nH]c2c1	> 11.4 µM	-15	0.126 µM (active)	19.4	1.71	> 46	> 9.22	inactive	inactive	–	–	–	–	2 µM (active)	–
CC[C@H]1CN(C)[C@H]2Cc3c([nH]c4ccccc34)C(=O)C[C@H]1[C@H]2C(=O)OC	> 11.4 µM	-2.14	inactive	11.7	8.84	> 46	> 9.22	inactive	inactive	–	–	–	–	inactive	–
CN(Cc1cc(Cl)cc(Cl)c1O)Cc1c(O)ccc2ccccc12	> 11.4 µM	-8.51	0.631 µM (active)	-4.41	-1.99	> 46	> 9.22	inactive	inactive	–	–	–	–	1.26 µM (active)	1.26 µM (active)
c1ccc2sc(SCCSc3nc4ccccc4s3)nc2c1	> 11.4 µM	8.08	0.794 µM (active)	-22.4	2.32	> 46	> 9.22	inactive	inactive	–	–	–	–	inactive	–
Clc1cc2c(c(CSC3=NCN(CC4CC4)CN3)c1)OCOC2	> 11.4 µM	5.83	3.16 µM (active)	-19.2	0.512	> 46	> 9.22	inactive	inactive	–	–	–	–	0.199 µM (active)	–
O=C(O)c1ccc(/C=N\N=C2c3ccccc3-c3ccccc32)cc1	> 11.4 µM	-12.4	0.126 µM (active)	-25.2	-6.87	> 46	> 9.22	inactive	inactive	–	–	–	–	inactive	–
Nc1nc(Cl)cc(NCCO)n1	> 11.4 µM	-4.13	inactive	10.4	4.67	> 46	> 9.22	inactive	inactive	–	–	–	–	inactive	inactive
COc1ccc(-c2cc([C@H](O)[C@@H]3CCCCN3)c3ccccc3n2)cc1	> 11.4 µM	27.7	–	23.2	2.85	> 46	> 9.22	inactive	inactive	–	–	–	-11% [at 2.29 µM]	3.16 µM (active)	3.98 µM (active)
Nc1ccc(S(=O)(=O)NCCS(=O)(=O)O)cc1	> 11.4 µM	-2.08	–	6.94	-3.3	> 46	> 9.22	inactive	inactive	–	–	-1.31	-3.1% [at 2.29 µM]	inactive	–
